The values below come from PubChem BioAssay (Tox21).

A number with no mark means an inactive call. Results filed as inconclusive are left out. Active and inactive are the calls of the source. Unless noted, the call rests on the fitted dose curve; in most records, active means well fitted curve in the direction sought with a large enough effect in the repeat runs; inconclusive means weak or mixed curves; inactive means no such curve, though single readings can be large; an effect the other way counts as inactive or inconclusive.

Experiment [1] in a line: qHTS assay to identify small molecule antagonists of the estrogen related receptor signaling pathway with the pleiotropic PPARgamma coactivator (PGC) from Tox21 10K library - cell viability counter screen (AID 1224840; active means well fitted cell-killing curve with a large enough effect in the repeat runs, not every such curve was filed as active; further: nearly all actives have a fitted effect of over 40% in size). A digest of the protocol:
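Following seeding of 2,000 PGC/ERR cells/well and 6 hours' incubation, test compounds were delivered in DMSO. The plates then sat 17.5 hours at 37 C before a fluorogenic live-cell protease reagent (CellTiter-Fluor) was read after 30 min.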
For orientation: In qHTS, concentration-response curves come from the screen itself.

A short description of experiment [2]: qHTS assay to identify small molecule agonists of the estrogen related receptor signaling pathway with the pleiotropic PPARgamma coactivator (PGC) from Tox21 10K library (AID 1224842). Further: nearly all actives have a fitted effect of over 15% in size. A digest of the protocol:
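PGC/ERR reporter cells (NTP line) were seeded 2,000 per well, rested 6 h at 37 C/5% CO2, then pin-dosed with compounds in DMSO for 18 h at 37 C; luciferase read by One-Glo luminescence after 30 min at room temperature.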

The target of experiment [3] is Thyrotropin receptor (Homo sapiens) (UniProt P16473). Kind of experiment: qHTS assay to identify small molecule agonists of the thyroid stimulating hormone receptor (TSHR) signaling pathway (AID 1224843; calls by dose curve; further: nearly all actives have a fitted effect of over 45% in size). A digest of the protocol: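 Cell line HEK293 with TSHR; density 800/well. Exposure 30 min RT. Readout HTRF cAMP (cAMP-d2/anti-cAMP-cryptate), 1 h RT before reading.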
Sequence of Thyrotropin receptor (Homo sapiens) (P16473 whole entry, looked up): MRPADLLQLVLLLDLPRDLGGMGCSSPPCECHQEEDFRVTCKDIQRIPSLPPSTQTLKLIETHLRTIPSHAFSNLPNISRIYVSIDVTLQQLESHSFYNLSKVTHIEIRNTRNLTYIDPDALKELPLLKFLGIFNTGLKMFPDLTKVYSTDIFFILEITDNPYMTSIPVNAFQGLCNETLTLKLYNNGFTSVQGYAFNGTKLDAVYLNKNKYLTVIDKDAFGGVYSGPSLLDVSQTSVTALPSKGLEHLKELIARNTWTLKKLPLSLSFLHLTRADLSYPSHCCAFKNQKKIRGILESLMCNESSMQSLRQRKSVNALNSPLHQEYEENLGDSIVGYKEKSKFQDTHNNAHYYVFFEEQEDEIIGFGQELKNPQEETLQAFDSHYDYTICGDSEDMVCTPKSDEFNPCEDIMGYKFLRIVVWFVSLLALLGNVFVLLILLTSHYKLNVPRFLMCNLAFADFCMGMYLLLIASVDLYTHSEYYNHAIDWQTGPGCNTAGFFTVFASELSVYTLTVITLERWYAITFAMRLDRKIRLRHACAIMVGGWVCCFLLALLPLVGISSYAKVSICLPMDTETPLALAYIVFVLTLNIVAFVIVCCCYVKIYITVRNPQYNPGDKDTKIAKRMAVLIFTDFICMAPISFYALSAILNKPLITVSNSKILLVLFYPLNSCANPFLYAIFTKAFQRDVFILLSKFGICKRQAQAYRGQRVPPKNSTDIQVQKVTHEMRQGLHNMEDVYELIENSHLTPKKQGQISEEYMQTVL

A short description of experiment [4]: qHTS assay to identify small molecule agonists of the hypoxia (HIF-1) signaling pathway - cell viability counter screen (AID 1224844; calls by dose curve; further: nearly all actives have a fitted effect of over 50% in size). A digest of the protocol:
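Cells (HRE-bla ME-180, 2,000 per well) sat 5 hrs at 37C, got compound for 17 hrs, were read for CCF4-AM FRET, and were finally lysed with CellTiter-Glo for a 30 min room-temperature luminescence read.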

Experiment [5] in a line: qHTS assay to identify small molecule agonists of H2AX (AID 1224845; active means well fitted activation curve with a large enough effect in the signal ratio in the repeat runs, not every such curve was filed as active; the % refers to the signal ratio). The procedure, abridged:
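Wild-type CHO-K1 cells plated overnight, then exposed 3 hr at 37C to compounds at 15 concentrations (0.76% DMSO). Lysed, then HTRF anti-pH2AX(S139)-cryptate/anti-H2AX-d2 detection after 24 hr at room temperature; emissions 665 and 620 nm.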

Experiment [6] can be described thus: qHTS assay to identify small molecule agonists of the hypoxia (HIF-1) signaling pathway (AID 1224846; active means well fitted activation curve with a large enough effect in the signal ratio in the repeat runs, not every such curve was filed as active; the % refers to the signal ratio). A digest of the protocol: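 A low-serum medium (0.5% dialyzed FBS) holding 2,000 HRE-bla ME-180 cells per well is preincubated for 5 hrs, dosed with compounds by pintool, and kept a further 17 hrs at 37C, 5% CO2 before CCF4-AM FRET detection of beta-lactamase.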

The nature of experiment [7]: qHTS assay to identify small molecule agonists of H2AX - cell viability counter screen (AID 1224847; calls by dose curve; further: top concentration of the series differs between compounds; nearly all actives have a fitted effect of over 30% in size). The procedure, abridged:
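Cells plated first: CHO-K1, 1000 per well in 10% FBS medium, incubated overnight at 37C. Then 15-point compound titration added (final DMSO 0.76%) for 3 hr. Finally CellTiter-Glo added and luminescence read.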

Experiment [8] in a line: qHTS assay to identify small molecule antagonists of the estrogen related receptor (ERR) signaling pathway from Tox21 library (AID 1224848). Further: nearly all actives have a fitted effect of over 50% in size. A digest of the protocol: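 Screening used an ERR reporter line supplied by NTP, exposed for 18 h at 37 C to library compounds delivered in DMSO. Signal was luciferase luminescence developed with ONE-Glo at room temperature for 30 min.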

Experiment [9] is described as follows: qHTS assay to identify small molecule agonists of the estrogen related receptor (ERR) signaling pathway from Tox21 library (AID 1224849; calls by dose curve; further: nearly all actives have a fitted effect of over 15% in size). A digest of the protocol:
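Screening used an NTP-provided ERR luciferase cell line. Compounds in DMSO were added 6 h after seeding and left 18 h at 37 C before a 30 min ONE-Glo step and luminescence reading.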

Experiment [10] can be described thus: qHTS RealTime-Glo MT Cell Viability Assay in HepG2 cells - 24 hour (AID 1224867). Further: nearly all actives have a fitted effect of over 50% in size. The procedure, abridged: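 Luminescence read-out: viable HepG2 cells reduce a prosubstrate to a NanoLuc substrate, giving a signal proportional to live cell number. Reads taken at 0, 8, 16, 24, 32 and 40 h of compound exposure at 37 C.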
The nature of experiment [11]: qHTS RealTime-Glo MT Cell Viability Assay in HEK293 cells - 32 hour (AID 1224868). Further: nearly all actives have a fitted effect of over 50% in size. Further: potency means the concentration at half of the fitted maximal effect. The procedure, abridged:
(§1)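 Nonlytic real-time viability readout: viable cells convert prosubstrate to NanoLuc substrate, giving luminescence proportional to live cell number. HEK293, 600 cells/well, compound added after 5 h, continuous culture at 37 C.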

Experiment [12] is described as follows: A CellTox Green Cytotoxicity Assay to monitor cytotoxicity in HEK293 cells - 0 hour (AID 1224869). Further: nearly all actives have a fitted effect of over 50% in size. A digest of the protocol: (§2)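 Fluorescence intensity, read at 0, 8, 16, 24, 32 and 40 h of compound treatment, reflected dye binding to DNA of dead HEK293 cells; compounds (23 nL, DMSO) were added 5 h after plating cells with reagent.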
Experiment [13] in a line: qHTS RealTime-Glo MT Cell Viability Assay in HEK293 cells - 16 hour (AID 1224872). A digest of the protocol: as §1
A short description of experiment [14]: qHTS RealTime-Glo MT Cell Viability Assay in HepG2 cells - 8 hour (AID 1224873). Further: nearly all actives have a fitted effect of over 55% in size. The procedure, abridged: (§3)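 HepG2 cells mixed with RealTime-Glo MT reagents (NanoLuc plus cell-permeant prosubstrate) were seeded at 600 cells/well, incubated 5 h at 37 C/5% CO2, then pinned with compounds in DMSO; nonlytic luminescence tracked viability during 40 h treatment.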

Experiment [15] in a line: qHTS RealTime-Glo MT Cell Viability Assay in HEK293 cells - 40 hour (AID 1224874). Further: nearly all actives have a fitted effect of over 50% in size. Further: potency means the concentration at half of the fitted maximal effect. The note with it: RealTime-Glo luminescence; max response: stronger effect = lower value. A digest of the protocol: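 Viable HEK293 cells reduce a cell-permeant prosubstrate; the product diffuses out and is consumed by NanoLuc in the medium to give light. Compounds went in after a 5 h incubation and plates were read over the treatment course.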

The nature of experiment [16]: qHTS RealTime-Glo MT Cell Viability Assay in HepG2 cells - 40 hour (AID 1224870). Further: nearly all actives have a fitted effect of over 50% in size. The procedure, abridged:
as §3

Experiment [17] can be described thus: A CellTox Green Cytotoxicity Assay to monitor cytotoxicity in HEK293 cells - 40 hour (AID 1224871). Further: nearly all actives have a fitted effect of over 45% in size. A digest of the protocol:
as §2

Experiment [18] in a line: A CellTox Green Cytotoxicity Assay to monitor cytotoxicity in HEK293 cells - 24 hour (AID 1224875). Further: series mostly up to about 77 µM; nearly all actives have a fitted effect of over 45% in size. A digest of the protocol: as §2
Experiment [19] in a line: qHTS assay to identify small molecule antagonists of the estrogen related receptor signaling pathway with the pleiotropic PPARgamma coactivator (PGC) from Tox21 10K library (AID 1224841; call rule not given here). The procedure, abridged: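 qHTS antagonist format: PGC/ERR cells, 2k/well, compound in DMSO by pin transfer after 6 h attachment, 18 h treatment at 37 C, One-Glo luminescence read at 30 min.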
On the % scale 0 is the no-effect control and ±100 the full control effect.

Take `O=C(COCCOCCOCC(=O)Nc1c(I)cc(I)c(C(=O)O)c1I)Nc1c(I)cc(I)c(C(=O)O)c1I`: the compound was classed as inactive in experiment [1], in experiment [2], in [3], in experiment [4], in experiment [5] and in [6]. Further, the compound was called inactive in [9], in experiment [10] and in experiment [14]. Besides, the Potency entry in experiment [7], in experiment [8], in [11], in experiment [12] and in experiment [13] was “inactive” each time. Also, the max response in experiment [15] is 3.14%.

For `C[C@H](CCC(=O)NCC(=O)O)[C@H]1CC[C@H]2[C@@H]3[C@H](O)C[C@@H]4C[C@H](O)CC[C@]4(C)[C@H]3C[C@H](O)[C@]12C`, the call in [1], in experiment [2], in experiment [3], in [4], in [5] and in experiment [9] was inactive. In addition, the outcome in experiment [10], in [16] and in [14] was inactive. For the same compound, the Potency entry in experiment [7], in experiment [8], in [12], in experiment [17] and in experiment [18] was “inactive” in each case. Besides, the Potency in experiment [11] and in [15] was 9.49 µM (active) in each case.

For `CCCCCN(CCCOC)C(=O)C(CCC(=O)O)NC(=O)c1ccc(Cl)c(Cl)c1` (stereo not drawn), the compound was called inactive in experiment [1], in experiment [2], in experiment [4], in experiment [5], in [6] and in experiment [9]. The compound was classed as inactive in experiment [10], in [16] and in experiment [14]. For the same compound, the Potency entry in experiment [7], in [8], in [11], in [12], in [17] and in [13] was “inactive” each time. Moreover, the Potency result in [18] was “inactive”. Besides, in experiment [15], the max response was -0.0123%.

Regarding `CN=C(NC#N)NCCSCc1csc(N=C(N)N)n1`, the result in [1], in [2], in experiment [3], in [4], in experiment [5] and in experiment [6] was inactive. The compound was classed as inactive in experiment [9], in [10] and in experiment [14]. Further, the Potency result in [7], in experiment [8], in experiment [11], in experiment [12], in experiment [17] and in experiment [13] was “inactive” throughout. Besides, the Potency result in experiment [18] was “inactive”. The max response in experiment [15] is 1.73%.

As to `CCC(C)(C)C1CCC(=O)CC1`, the call in experiment [1], in [2], in experiment [3], in experiment [4], in [5] and in experiment [6] was inactive. Moreover, the outcome in [9], in experiment [10], in [16] and in [14] was inactive. Also, the Potency entry in experiment [7], in experiment [8], in experiment [11], in experiment [12], in experiment [17] and in [13] was “inactive” each time. Besides, the Potency entry in experiment [18] is “inactive”. In addition, in experiment [15], the max response is 7.65%.

As to `CC(Cl)COP(=O)(OCC(C)Cl)OCC(C)Cl` (stereo not drawn), the compound was called inactive in experiment [1], in experiment [2], in experiment [3], in experiment [4], in [5] and in experiment [9]. For the same compound, the compound was called inactive in [10], in experiment [16] and in experiment [14]. Besides, the Potency result in experiment [19], in experiment [7], in [8], in experiment [11], in [12] and in experiment [17] was “inactive” in each case. Besides, the Potency entry in experiment [13] and in experiment [18] was “inactive” throughout. The max response in experiment [15] is -0.188%.

As for `CCCCCCCCCCCCCCCC(=O)NCCO`, the result in experiment [1], in experiment [2], in [3], in experiment [4], in [5] and in experiment [9] was inactive. Besides, the compound was called inactive in [10], in [16] and in experiment [14]. Further, the Potency entry in experiment [7], in experiment [8], in experiment [11], in [12], in experiment [17] and in experiment [13] was “inactive” each time. Moreover, the Potency result in experiment [18] was “inactive”. In addition, in [15], the max response was -2.85%.
